How the values were obtained:
Assay in all cases: log2 ratio of Biotin-Ahx-Ub-VS probe labelling (fragment/DMSO); higher = less target engagement (more negative = stronger competition), active = hit call of the paper (q ≤ 0.05, log2 ratio ≤ -1)
Details in all cases: compound concentration: 200 uM; treatment time: 3 h
USP34 = USP34 (UniProt Q70CQ2)
How it was run: (§1)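 Global-median-normalised Spectronaut label-free quantities were compared by unpaired t-test, and values are average log2 ratios of fragment over vehicle. Only proteins with ≥2 unique peptides were used. HEK293T lysate (495 µg per sample) was treated in triplicate with fragment at 200 µM or vehicle for 3 h and then with Biotin-Ahx-Ub-VS at 0.5 µM final for 1 h. Labelled DUBs were then NeutrAvidin-enriched, digested with LysC and trypsin, and run by diaPASEF LC-MS/MS.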

USP36 = molecular target: T1, USP36 (UniProt Q9P275)
T1 sequence (whole entry): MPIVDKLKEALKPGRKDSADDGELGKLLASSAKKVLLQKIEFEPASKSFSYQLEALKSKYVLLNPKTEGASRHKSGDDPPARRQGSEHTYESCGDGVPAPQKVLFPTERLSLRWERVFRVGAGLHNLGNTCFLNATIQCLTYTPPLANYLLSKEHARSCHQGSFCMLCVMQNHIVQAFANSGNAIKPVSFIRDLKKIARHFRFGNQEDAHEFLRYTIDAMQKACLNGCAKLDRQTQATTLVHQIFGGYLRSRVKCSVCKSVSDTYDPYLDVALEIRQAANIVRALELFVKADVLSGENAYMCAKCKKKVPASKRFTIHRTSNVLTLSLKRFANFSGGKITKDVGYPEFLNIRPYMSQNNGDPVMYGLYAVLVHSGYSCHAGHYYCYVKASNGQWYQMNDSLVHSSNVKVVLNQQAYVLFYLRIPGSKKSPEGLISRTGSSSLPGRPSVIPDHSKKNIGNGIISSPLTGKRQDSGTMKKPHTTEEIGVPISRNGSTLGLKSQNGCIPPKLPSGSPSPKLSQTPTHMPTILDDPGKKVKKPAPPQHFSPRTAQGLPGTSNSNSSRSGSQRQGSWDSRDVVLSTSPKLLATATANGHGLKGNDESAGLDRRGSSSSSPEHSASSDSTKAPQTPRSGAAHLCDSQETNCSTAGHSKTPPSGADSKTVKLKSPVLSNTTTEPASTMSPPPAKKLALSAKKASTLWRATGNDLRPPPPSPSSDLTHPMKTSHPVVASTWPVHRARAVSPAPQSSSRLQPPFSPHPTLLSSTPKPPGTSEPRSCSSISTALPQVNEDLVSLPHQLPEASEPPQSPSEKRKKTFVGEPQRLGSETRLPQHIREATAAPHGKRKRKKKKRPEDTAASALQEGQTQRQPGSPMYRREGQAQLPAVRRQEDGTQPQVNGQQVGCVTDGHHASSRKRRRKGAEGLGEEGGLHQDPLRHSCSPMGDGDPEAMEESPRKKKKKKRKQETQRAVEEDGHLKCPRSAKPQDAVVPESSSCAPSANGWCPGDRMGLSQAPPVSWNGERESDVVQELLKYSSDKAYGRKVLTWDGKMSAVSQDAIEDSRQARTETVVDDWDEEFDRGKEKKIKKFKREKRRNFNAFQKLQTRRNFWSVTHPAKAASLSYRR
How it was run: as §1

USP38 = molecular target: T2, USP38 (UniProt Q8NB14)
T2 sequence (whole entry): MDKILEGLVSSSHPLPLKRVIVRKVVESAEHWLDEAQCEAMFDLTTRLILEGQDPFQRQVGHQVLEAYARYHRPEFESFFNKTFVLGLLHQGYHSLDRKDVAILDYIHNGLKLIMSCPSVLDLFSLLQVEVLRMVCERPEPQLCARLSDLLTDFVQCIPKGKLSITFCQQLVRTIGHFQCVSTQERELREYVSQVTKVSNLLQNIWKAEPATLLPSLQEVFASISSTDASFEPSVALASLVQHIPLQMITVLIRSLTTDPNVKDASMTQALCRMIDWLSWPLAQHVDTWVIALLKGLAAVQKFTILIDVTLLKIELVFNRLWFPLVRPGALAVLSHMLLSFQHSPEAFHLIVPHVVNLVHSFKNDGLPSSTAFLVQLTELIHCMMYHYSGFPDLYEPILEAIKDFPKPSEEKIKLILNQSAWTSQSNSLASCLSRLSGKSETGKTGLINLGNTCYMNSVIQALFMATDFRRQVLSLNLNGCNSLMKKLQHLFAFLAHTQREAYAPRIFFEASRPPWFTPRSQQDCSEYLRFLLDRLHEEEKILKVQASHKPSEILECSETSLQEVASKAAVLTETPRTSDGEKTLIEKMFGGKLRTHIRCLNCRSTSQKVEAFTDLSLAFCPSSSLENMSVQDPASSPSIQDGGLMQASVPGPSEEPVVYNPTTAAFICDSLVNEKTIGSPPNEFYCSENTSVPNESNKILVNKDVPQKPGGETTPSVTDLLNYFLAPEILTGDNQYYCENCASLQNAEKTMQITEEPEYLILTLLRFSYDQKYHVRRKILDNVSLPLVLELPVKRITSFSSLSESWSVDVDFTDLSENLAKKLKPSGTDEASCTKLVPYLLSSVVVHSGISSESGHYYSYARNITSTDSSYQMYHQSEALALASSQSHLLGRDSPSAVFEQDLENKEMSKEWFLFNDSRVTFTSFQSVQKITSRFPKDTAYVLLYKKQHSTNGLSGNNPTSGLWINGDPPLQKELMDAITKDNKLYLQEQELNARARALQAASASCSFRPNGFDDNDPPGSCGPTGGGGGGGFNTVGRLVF
How it was run: as §1

USP39 = molecular target: T3, USP39 (UniProt Q53GS9)
T3 sequence (whole entry): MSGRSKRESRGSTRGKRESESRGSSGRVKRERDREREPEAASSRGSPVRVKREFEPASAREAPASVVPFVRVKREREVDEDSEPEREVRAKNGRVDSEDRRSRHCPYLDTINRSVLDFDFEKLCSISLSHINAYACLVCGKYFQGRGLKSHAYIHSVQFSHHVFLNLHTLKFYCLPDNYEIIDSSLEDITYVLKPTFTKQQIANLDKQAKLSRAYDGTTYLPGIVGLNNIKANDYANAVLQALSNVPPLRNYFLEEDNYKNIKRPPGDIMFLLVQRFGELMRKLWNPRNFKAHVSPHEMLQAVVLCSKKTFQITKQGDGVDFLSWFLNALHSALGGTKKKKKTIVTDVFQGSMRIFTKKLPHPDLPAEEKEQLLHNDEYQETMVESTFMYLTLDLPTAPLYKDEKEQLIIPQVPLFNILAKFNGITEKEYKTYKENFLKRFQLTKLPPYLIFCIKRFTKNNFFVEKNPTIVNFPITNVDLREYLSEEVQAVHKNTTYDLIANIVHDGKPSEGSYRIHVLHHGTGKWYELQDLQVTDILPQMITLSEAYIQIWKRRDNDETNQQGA
How it was run: as §1

USP4 = molecular target: T4, USP4 (UniProt Q13107)
T4 sequence (whole entry): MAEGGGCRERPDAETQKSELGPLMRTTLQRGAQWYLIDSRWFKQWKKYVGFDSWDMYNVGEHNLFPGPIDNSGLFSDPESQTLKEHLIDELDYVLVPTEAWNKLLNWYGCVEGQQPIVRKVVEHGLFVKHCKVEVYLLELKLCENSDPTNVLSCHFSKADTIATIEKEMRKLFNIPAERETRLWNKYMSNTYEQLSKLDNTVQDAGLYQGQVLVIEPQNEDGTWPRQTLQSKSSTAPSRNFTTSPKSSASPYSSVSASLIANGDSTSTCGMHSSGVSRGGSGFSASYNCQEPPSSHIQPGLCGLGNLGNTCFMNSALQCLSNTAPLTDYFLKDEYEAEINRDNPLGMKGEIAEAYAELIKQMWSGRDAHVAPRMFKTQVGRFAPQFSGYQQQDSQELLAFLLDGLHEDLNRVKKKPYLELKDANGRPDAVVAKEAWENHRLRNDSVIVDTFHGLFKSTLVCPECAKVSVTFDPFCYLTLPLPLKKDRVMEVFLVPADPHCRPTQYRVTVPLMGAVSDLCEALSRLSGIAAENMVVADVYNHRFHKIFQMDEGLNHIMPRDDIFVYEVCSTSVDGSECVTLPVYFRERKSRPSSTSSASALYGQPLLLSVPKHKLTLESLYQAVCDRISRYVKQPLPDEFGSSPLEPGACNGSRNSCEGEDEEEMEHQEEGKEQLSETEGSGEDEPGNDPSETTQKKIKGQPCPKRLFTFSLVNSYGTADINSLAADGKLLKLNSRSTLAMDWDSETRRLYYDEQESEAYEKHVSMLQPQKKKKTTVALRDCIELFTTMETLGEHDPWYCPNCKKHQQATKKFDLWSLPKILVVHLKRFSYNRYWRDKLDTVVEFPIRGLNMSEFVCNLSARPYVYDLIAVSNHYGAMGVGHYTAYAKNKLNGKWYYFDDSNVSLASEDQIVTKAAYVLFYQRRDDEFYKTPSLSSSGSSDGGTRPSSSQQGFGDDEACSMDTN
How it was run: as §1

Measured: log2 ratio of Biotin-Ahx-Ub-VS probe labelling

Chain of USP34 (Q70CQ2 whole entry, the tested form may be a part): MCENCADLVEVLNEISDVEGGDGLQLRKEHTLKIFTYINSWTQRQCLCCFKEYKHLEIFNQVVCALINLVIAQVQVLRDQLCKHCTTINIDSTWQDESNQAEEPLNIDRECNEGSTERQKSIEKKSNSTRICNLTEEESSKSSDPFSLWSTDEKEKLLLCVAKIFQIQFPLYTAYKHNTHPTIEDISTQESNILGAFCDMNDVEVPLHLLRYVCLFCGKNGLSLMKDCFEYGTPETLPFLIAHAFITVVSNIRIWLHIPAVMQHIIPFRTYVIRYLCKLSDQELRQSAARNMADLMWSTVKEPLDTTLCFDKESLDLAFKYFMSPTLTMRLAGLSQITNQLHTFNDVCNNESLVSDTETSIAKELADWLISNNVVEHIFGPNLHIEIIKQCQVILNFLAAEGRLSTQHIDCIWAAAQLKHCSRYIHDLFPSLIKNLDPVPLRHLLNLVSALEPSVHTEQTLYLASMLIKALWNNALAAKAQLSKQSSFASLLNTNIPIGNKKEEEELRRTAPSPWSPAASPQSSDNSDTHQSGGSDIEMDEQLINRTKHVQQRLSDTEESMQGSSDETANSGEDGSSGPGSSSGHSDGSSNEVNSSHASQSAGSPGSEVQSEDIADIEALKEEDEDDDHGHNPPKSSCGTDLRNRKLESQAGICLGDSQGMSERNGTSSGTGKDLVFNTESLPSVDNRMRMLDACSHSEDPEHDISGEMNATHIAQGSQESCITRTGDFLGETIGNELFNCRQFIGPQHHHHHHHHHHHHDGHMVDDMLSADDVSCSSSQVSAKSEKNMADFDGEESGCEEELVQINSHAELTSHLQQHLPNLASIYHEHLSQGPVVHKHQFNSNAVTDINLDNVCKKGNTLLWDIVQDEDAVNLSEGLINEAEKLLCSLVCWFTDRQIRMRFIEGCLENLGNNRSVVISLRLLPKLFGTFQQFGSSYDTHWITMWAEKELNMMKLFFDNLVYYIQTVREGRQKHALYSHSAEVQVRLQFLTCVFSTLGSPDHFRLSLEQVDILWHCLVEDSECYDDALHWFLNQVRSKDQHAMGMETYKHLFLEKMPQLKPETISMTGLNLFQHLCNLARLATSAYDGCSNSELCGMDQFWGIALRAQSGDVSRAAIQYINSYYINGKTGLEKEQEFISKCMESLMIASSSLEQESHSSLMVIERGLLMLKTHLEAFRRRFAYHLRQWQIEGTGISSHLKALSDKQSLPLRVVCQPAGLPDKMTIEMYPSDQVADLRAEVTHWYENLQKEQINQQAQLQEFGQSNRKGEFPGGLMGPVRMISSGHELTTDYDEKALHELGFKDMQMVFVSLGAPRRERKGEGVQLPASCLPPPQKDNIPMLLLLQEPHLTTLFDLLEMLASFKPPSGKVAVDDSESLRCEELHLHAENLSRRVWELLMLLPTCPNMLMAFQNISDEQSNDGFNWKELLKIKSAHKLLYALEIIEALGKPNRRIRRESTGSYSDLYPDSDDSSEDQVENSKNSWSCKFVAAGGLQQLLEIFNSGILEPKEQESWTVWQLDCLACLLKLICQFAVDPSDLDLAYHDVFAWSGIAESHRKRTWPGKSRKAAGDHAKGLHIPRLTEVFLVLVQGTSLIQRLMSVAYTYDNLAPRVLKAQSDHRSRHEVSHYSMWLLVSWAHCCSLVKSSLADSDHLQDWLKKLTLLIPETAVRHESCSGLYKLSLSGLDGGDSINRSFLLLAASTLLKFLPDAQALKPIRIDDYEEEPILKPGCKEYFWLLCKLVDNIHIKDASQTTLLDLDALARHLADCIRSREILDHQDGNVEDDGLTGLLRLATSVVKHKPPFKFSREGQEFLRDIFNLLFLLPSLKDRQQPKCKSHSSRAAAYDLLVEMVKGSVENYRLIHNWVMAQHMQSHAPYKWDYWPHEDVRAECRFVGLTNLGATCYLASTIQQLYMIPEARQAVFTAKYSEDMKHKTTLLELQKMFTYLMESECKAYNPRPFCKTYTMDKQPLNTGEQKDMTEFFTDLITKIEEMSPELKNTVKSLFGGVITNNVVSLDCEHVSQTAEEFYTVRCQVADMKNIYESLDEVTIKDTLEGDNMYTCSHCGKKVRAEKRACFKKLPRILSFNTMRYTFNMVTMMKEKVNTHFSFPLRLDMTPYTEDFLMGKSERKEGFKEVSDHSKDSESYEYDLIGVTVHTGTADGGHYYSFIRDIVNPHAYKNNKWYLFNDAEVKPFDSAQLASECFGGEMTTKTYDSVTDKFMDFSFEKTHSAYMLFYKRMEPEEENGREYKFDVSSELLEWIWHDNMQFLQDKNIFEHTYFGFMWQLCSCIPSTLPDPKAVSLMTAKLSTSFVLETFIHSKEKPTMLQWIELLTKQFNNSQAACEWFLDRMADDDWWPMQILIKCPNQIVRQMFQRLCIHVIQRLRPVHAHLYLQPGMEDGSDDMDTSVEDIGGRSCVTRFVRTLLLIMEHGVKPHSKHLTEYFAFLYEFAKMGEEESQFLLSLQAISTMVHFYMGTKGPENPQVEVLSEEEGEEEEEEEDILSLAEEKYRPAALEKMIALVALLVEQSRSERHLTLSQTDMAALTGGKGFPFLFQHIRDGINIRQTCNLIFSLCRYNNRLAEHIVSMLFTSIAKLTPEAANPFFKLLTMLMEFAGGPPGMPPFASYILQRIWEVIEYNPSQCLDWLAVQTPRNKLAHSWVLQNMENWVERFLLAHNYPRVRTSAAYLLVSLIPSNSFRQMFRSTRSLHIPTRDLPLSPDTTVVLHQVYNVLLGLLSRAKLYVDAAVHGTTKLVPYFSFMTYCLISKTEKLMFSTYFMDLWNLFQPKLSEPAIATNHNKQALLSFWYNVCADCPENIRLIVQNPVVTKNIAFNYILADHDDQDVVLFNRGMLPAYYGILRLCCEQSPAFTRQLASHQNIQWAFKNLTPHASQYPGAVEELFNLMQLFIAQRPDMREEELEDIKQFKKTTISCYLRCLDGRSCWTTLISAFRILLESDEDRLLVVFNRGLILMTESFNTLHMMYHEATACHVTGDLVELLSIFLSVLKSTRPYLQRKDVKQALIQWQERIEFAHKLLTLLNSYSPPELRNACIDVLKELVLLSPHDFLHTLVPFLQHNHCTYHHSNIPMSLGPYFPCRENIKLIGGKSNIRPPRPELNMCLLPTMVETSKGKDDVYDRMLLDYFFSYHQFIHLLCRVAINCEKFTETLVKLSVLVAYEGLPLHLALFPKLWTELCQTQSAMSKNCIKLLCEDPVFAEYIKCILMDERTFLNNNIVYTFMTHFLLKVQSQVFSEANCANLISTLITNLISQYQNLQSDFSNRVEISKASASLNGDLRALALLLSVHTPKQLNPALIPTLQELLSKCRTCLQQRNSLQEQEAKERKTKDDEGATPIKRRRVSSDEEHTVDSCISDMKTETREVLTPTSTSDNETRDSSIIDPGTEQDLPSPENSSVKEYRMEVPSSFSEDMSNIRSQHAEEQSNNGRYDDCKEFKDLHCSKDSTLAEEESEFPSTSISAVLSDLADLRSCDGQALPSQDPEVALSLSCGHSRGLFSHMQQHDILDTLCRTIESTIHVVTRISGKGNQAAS

O=C(CCl)N1CCc2ccccc2C(O)C1 (stereo not given)
inactive: USP34 -0.224 | USP36 -0.441 | USP38 -0.0535 | USP39 0.0381 | USP4 -0.274
